Laboratory results: PubChem BioAssay AID1159506 (National Center for Advancing Translational Sciences (NCATS), 2015)
Over roughly 59,000 sequences, the read-out has its median near -0.00055; the lowest 2% begin near -2. The entries come from a sample that favours the lowest values as a whole.

Experiment: Identification of proteins required for the processing of the EWS-FLI1 nascent transcript;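 further: robust z of luciferase light less the median z of siRNAs with the same seed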
Settings: TC32 Ewing sarcoma NR0B1-luc vs CMV-luc (EWS-FLI1 target promoter against control promoter), 48 h; screened at 20 nM (by protocol)
Summary of the method: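 Readout: OneGlo luminescence, 48 h post-transfection, TC32-NR0B1-luc vs TC32-CMV-luc in parallel. siRNA 20 nM final, RNAiMax lipid, 600 cells/well; z-score-MAD transformed, then seed-adjusted.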

Row | Sequence | seed-corrected z-score
1 | AUACCGAUCAUAGCACAUC against OR2A12 | 0.195
2 | AAUCUAUAACUCUUUGACC against MKKS | -0.508
3 | AUGAGUUUAAAGUACAAAG against TBC1D3G | -0.961
4 | AAUGGGAAAAGAAUUGCUU against IGFBP7-AS1 | 0.0752
5 | AUGACAAUCACAUUCCUCU against AKR1B10 | 0.0562
6 | UUCAAUUCUACUGAUCAUC against CSNK1A1 | 0.146
7 | ACAUGGCUGAUUAAUGUGG against ZNF890P | -0.143
8 | UCAUCUUCUCCAACUUUUC against GINS2 | 0.362
9 | UCUUGUCCAAGACUCCUUC against SMTN | -0.516
10 | UAUCCAGUACGUGAGGCCC against LRP5L | -1.82
11 | UUAUUUCUCAGCUCGUUGG against STX6 | -2.43
12 | UCAAGUUACAGGUUCGGGC against DRG1 | 1.09
13 | UUUUUGGGUUGUGCGAUGG against CLDN8 | -0.531
14 | UCCCAUACCAUCCACAGUG against SGCZ | 0.248
15 | UACUGGUCAAUCGCUGUUC against CEP192 | -0.996
16 | UCUUCGUUGACCACACCAC against KCNIP1 | 0.284
17 | AGUGAUGAAAGCAAAGUAG against KCNK16 | 0.908
18 | UAAGUUGCAUGCCUGGUCA against RIMKLA | -3.91

Row | Sequence | seed-corrected z-score
19 | UUUUCGAUCAUCACCACAC against YWHAQ | -0.216
20 | UAAGAUACUCGGGUUUCAC against ZADH2 | -0.425
21 | UGCAUGAUGAGUGAGGUGC against CYP26B1 | -0.927
22 | UUUAAGAUAGGCGACACUG against LMOD3 | 0.0486
23 | UCCUUCUUGAGCAGGUUCU against SOX14 | -0.364
24 | UAUCCAUUUUCCUCUAUCC against FGF10 | -0.261
25 | UCGUUGUAUAAUUUUGCCC against WDR17 | -1.13
26 | AAUCUUCACAUCAUUCUGG against TMEM70 | -0.646
27 | UUGUGCACCACGAGAGUAG against RAB40AL | -2.28
28 | AAAUGGAAAUUCUCGAUGU against HTN1 | 0.36
29 | UGUGCAACUGGUCUUGUGC against BBS4 | 0.33
30 | UGUAAUUAUACCAAUGUAG against EEF1B2P5 | -2.11
31 | AAGCCGAAAAUUGAUCUGC against GLDC | 0.214
32 | UCCACGAAUAGCAAGUUGC against H2AFZ | 0.129
33 | AUAGUUAUCCUUUAAUAAC against SLC2A3 | -2.2
34 | AAAGUCUCCAGUUAAUAGC against MRPL46 | 1.41
35 | AUGACUUUUAGUGUAAUCC against LOC439994 | -2.2
36 | UUCAAUGAUAAUAAGGUUG against SF3B3 | -3.05
